In the library only some 11% were active in any assay of this set; here they are far more common.
HP1b chromo inh: inhibitors of HP1-beta chromodomain binding to methylated histone tails; AlphaScreen HP1-beta / biotin-H3K9me3 peptide binding; Potency, µM (highest dose often 114 µM), usual class: inhibitors; actives 0.56% (n = 390,000); AID 540317; note: nearly all actives have a fitted effect of over 70% in size
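HP1-beta protein (50 nM final) preincubated 30 min at room temperature with biotinylated H3(1-18)K9me3 peptide (50 nM) in PBS pH 7.4, 0.01% Tween-20, then compound added for 30 min. AlphaScreen streptavidin donor/nickel chelate acceptor beads (10 ug/mL final), 30 min dark, luminescence read.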
BAZ2B block: inhibitors of human BAZ2B bromodomain | Q9UIF8 | AlphaScreen BAZ2B-H3K14Ac peptide displacement | Potency, µM (titrated, usually from 114 µM), most hits filed as inhibitors | actives 4.4% (n = 360,000) | AID 504333; note: nearly all actives have a fitted effect of over 60% in size
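BAZ2B (50 nM) with biotin-H3(5-23)K14Ac peptide (50 nM) in PBS pH 7.4, 0.01% Tween-20, preformed 30 min, then compound 30 min at room temperature; top concentration 110uM. AlphaScreen streptavidin donor/nickel chelate acceptor beads (10 ug/mL final), 20 min dark, signal read.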
G9a inh: blocks human histone lysine methyltransferase G9a | Potency, µM (top dose mostly 102 µM), usual class: inhibitors | Q96KQ7 | actives 8.8% (n = 350,000) | G9a H3K9 monomethylation, AlphaScreen, 2 h; note: nearly all actives have a fitted effect of over 75% in size
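Compounds were preincubated with 20 nM G9a for 15 min, after which biotinylated H3K9 peptide (500 nM) and SAM (20 uM) started a 2 h room-temperature reaction. Monomethylated product was quantified by antibody-based AlphaScreen chemiluminescence.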
JMJD2A Tudor: JMJD2A Tudor domain (human) inhibition; AlphaScreen JMJD2A-Tudor / H3K4me3 peptide binding; actives 4.4% (n = 390,000); Potency, µM (top dose mostly 114 µM), actives largely listed as inhibitors; AID 504339; O75164; note: nearly all actives have a fitted effect of over 50% in size
L3MBTL1 block: L3MBTL1 (human) inhibition; actives 0.66% (n = 230,000); Potency, µM (highest dose often 57.1 µM), actives largely listed as inhibitors; AlphaScreen L3MBTL1–H3K9me1 peptide binding; Q9Y468; note: nearly all actives have a fitted effect of over 60% in size
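First, the protein-peptide complex forms for 30 min at room temperature (L3MBTL1 50 nM, biotinylated H3K9me1 peptide 75 nM). Next, compounds are pin-transferred and incubated 30 min. Finally, AlphaScreen beads are added and read after 30 min.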
Numbers stand for hits; – = inactive; ? = inconclusive; · = not tested or not shown; ! = not active in a repeat; [ ] = another dose, or the depositor's remark. Calls come from the whole dose curve; as a rule, active = well fitted inhibition curve with a large enough effect; inconclusive = small, poorly fitted or top-dose-only effect; inactive = no such curve, though single readings can be large or run the other way.

SMILES | HP1b chromo inh | BAZ2B block | G9a inh | JMJD2A Tudor | L3MBTL1 block
C=CCOc1ccc(/C=N/NC(=O)CC(=O)NC2CCCCC2)cc1 | – | – | – | – | ·
C=CCc1ccc(OCC(O)CN2CCN(c3ccccc3)CC2)c(OC)c1 (stereo unspecified) | – | ? | 45µM | ? | ·
COCc1cc(=O)[nH]c(/N=C(\N)Nc2ccc(C)cc2C)n1 | – | – | – | –[11.4 µM] | –
CCOc1ccc(N2CC(c3nc4ccccc4n3Cc3cccc(Cl)c3)CC2=O)cc1 (stereo unspecified) | – | – | ? | – | ·
CCCC(C(=O)O)N1C(=O)/C(=C2\C(=O)N(C)c3ccccc32)SC1=S (stereo unspecified) | – | 45µM | 20µM | ? | –
NCCC1CCCC(CCN)N1 (stereo unspecified) | – | – | 8.9µM! | – | –
CC(=O)Nc1ccc(S(=O)(=O)Nc2cccc(-c3ccc(N4CCC(C)CC4)nn3)c2)cc1 | – | – | – | – | ·
Cc1ccc(C)c(-n2c(-c3csc(C)c3C)n[nH]c2=S)c1 | – | – | ? | 25µM | –
CCOc1cc(/C=N\Nc2nc(-c3ccc(C)cc3)c(NC(C)=O)s2)ccc1O | ? | – | 32µM | 28µM | –
C=C(C)Cn1c(SCC(=O)Nc2cc(C)ccc2C)nc2sc3c(c2c1=O)CCCC3 | – | – | – | – | ·
O=c1[nH]c2cc3c(cc2cc1CN(CCc1ccccc1)Cc1nnnn1C1CCCC1)OCCO3 | · | – | 15.8µM | · | –
COc1cccc(OCc2nc(-c3ccc(Br)o3)no2)c1 | – | ? | ? | – | –
CC(=O)N1CCC(=NNS(=O)(=O)c2cccc([N+](=O)[O-])c2)CC1 | – | – | 10µM | – | ·
O=C(N/N=C/c1cccnc1)c1ccc(NC(=O)c2cccc(Cl)c2)cc1 | ? | – | 32µM | – | ·
O=C(COc1cccnc1[N+](=O)[O-])Nc1ccc(S(=O)(=O)N2CCOCC2)cc1 | – | – | – | – | –
CCOC(=O)N1CCN(C(=O)CNC(=O)c2nn(-c3ccc(OC)cc3OC)c(=O)c3ccccc23)CC1 | – | – | 45µM | – | ·
N=C(N)SCCc1cnc[nH]1 | – | – | 7.5µM | – | –
Brc1cc2c(cc1C1Nc3ccccc3C3C=CCC31)OCO2 (stereo unspecified) | – | – | – | – | –
CCc1ccc2nc(N(CCN(C)C)C(=O)c3ccc4ncsc4c3)sc2c1 | ? | ? | 10µM | 50.1µM | ·
CCc1ccc2c(CN3CCc4ccccc43)cc(=O)oc2c1 | – | – | 35.5µM | – | –
O=C(COc1cccc(Cl)c1)N1CCC(c2nc3ccccc3s2)CC1 | – | – | – | – | ·
NS(=O)(=O)c1ccc(NC(=S)NC2CC2)cc1 | – | – | 10µM | – | –
C#CCOCCOCCOCCNc1nc(N2CCN(C(=O)[C@H]([C@@H](C)CC)n3cc([C@@H](N)CO)nn3)CC2)nc(N2CCN(C(=O)[C@H](CCCCN)n3cc([C@@H](N)CC(C)C)nn3)CC2)n1 | – | 79µM | ? | 50µM | –
O=C(CSc1n[nH]c(-c2ccccn2)n1)Nc1ccc(F)cc1 | – | 3.98µM | – | 5.62µM | ·
COc1ccc(N=N/C(C(C)=O)=C(/C)O)cc1 | – | – | – | – | –
SMILES | HP1b chromo inh | BAZ2B block | G9a inh | JMJD2A Tudor | L3MBTL1 block
N#C/C(=C\c1ccc(Cl)c([N+](=O)[O-])c1)c1ccccn1 | ? | ? | ? | ? | –[11.4 µM]
N#Cc1nc(Nc2ccc3ccccc3c2)nc(NC2CCCC2)n1 | · | · | · | – | ·
COc1ccc(-c2cc(=O)[nH]c(=S)[nH]2)cc1 | – | – | 50µM | – | –
COc1ccc(/C=N/N=C/c2ccc(OC)cc2)cc1 | – | – | – | – | ·
CCOC(=O)CCCc1sc(N)nc1-c1[nH]c(=O)[nH]c1C | ? | 6.31µM | 4.47µM | 2.24µM | –
COc1ccc(S(=O)(=O)Nc2ccccc2C(=O)NCc2ccco2)cc1 | – | ? | 14µM | –[11.4 µM] | –
O=C(CCC(=O)c1ccc(F)cc1)OCc1nnc(-c2ccc([N+](=O)[O-])cc2)o1 | – | ? | –[12.7 µM] | – | –
CCOc1ccc(C2C(C(=O)c3cccs3)=C(O)C(=O)N2CCN2CCOCC2)cc1 (stereo unspecified) | – | – | 50µM | – | ·
CCOC(=O)Cn1c(=O)oc2cc(S(=O)(=O)N3CCN(c4ccccc4OC)CC3)ccc21 | – | – | – | – | ·
COc1ccc([N+](=O)[O-])cc1NC(=S)NC(NC(=O)Cc1ccc(OC)c(OC)c1)C(Cl)(Cl)Cl (stereo unspecified) | – | – | – | – | –
O=c1cc(-c2cccc(-c3ccc(C(F)(F)F)cc3)c2)c2cc3c(cc2o1)OCO3 | · | · | – | · | ·
COc1ccc(OCCC(=O)OCC(=O)Nc2ccc(S(=O)(=O)N3CCOCC3)cc2)cc1 | – | – | – | – | –
CCn1c(SCC(=O)OCc2ccccc2)nnc1-c1ccco1 | – | – | –[12.7 µM] | – | –
Cc1ccc(C)c(Cn2nnc(C(=O)NCc3ccccc3)c2N)c1 | – | – | – | – | ·
Cn1cccc1Cc1nnc(SCC(=O)Nc2ccc(F)cc2F)n1-c1ccc(F)cc1 | – | ? | – | – | –
O=C(CCNC(=O)c1ccco1)Nc1ccc(OC(F)(F)F)cc1 | – | – | – | – | ·
CN1CCN(Cc2nc3ccccc3c(=O)n2Cc2nc(-c3ccccc3F)cs2)CC1 | – | – | 35.5µM | – | –
Cc1cccc(-n2c(CNC(=O)c3cccc([N+](=O)[O-])c3C)n[nH]c2=S)c1 | – | · | 11µM | 16µM | ·
O=C(O)COc1ccc(/C=C/c2nc(-c3ccccc3O)n[nH]2)cc1 | – | – | 12.6µM | – | ?
O=C(CN1C(=O)/C(=C2/SC(=S)N(CCS(=O)(=O)O)C2=O)c2ccccc21)Nc1cccc(Br)c1 | 50.1µM | · | · | 44.7µM | –
